# Experiments:
# Details in all cases: concentration: 1 μM, replicates: in singlicate; n = 1
# PDGFRB = test system: PDGFRB
# PDPK1 = test system: PDPK1
# PFTAIRE2 = test system: PFTAIRE2
# PFTK1 = test system: T1, PFTK1
# T1 construct: gene CDK14
# PHKG1 = test system: PHKG1
# PHKG2 = test system: PHKG2
# PIK3C2B = test system: PIK3C2B
# PIK3C2G = test system: PIK3C2G
# PIK3CA = test system: PIK3CA
# PIK3CB = test system: PIK3CB
# PIK3CD = test system: PIK3CD
# PIK3CG = test system: PIK3CG
# PIK4CB = test system: T2, PIK4CB
# T2 construct: gene PI4KB
# PIKFYVE = test system: PIKFYVE
# PIM1 = test system: PIM1
# PIM2 = test system: PIM2
# PIM3 = test system: PIM3
# PIP5K1A = test system: PIP5K1A
# PIP5K1C = test system: PIP5K1C
# PIP5K2B = test system: PIP5K2B
# 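Also: KINOMEscan kinase panel screen.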
SMILES,%Inh (PDGFRB) [%],%Inh (PDPK1) [%],%Inh (PFTAIRE2) [%],%Inh (PFTK1) [%],%Inh (PHKG1) [%],%Inh (PHKG2) [%],%Inh (PIK3C2B) [%],%Inh (PIK3C2G) [%],%Inh (PIK3CA) [%],%Inh (PIK3CB) [%],%Inh (PIK3CD) [%],%Inh (PIK3CG) [%],%Inh (PIK4CB) [%],%Inh (PIKFYVE) [%],%Inh (PIM1) [%],%Inh (PIM2) [%],%Inh (PIM3) [%],%Inh (PIP5K1A) [%],%Inh (PIP5K1C) [%],%Inh (PIP5K2B) [%]
O=C(Nc1n[nH]c2nc(-c3ccco3)c(Br)cc12)c1ccc(CN2CCCC2)cc1.O=C(O)[C@H](O)[C@@H](O)C(=O)O [SB-742352],99.7,0,5,0,0,0,0,0,0,0,0,5,40,0,0,0,0,0,0,0
CN1c2ccc(-c3ccc(C(=O)NCCO)cc3)cc2-c2[nH]ncc2S1(=O)=O,11,17,0,0,0,41,0,8,0,0,10,0,0,0,10,5,24,0,41,0
CSc1nn2c(=O)cc(N3CCOCC3)nc2n1Cc1cccc(Cl)c1Cl [GSK2347225],24,0,45,20,0,0,80,33,15,100,85,56,0,37,8,0,0,0,27,4
Fc1cccc(COc2ccc(Nc3ncnc4cc[nH]c34)cc2Cl)c1,25,4,17,12,0,7,32,17,0,32,17,9,12,0,26,13,34,0,0,16
c1ccc(-c2ccc3c(-c4ccnc(Nc5ccc6c(c5)OCCO6)n4)cnn3n2)cc1 [GW818941],4,17,5,19,0,0,0,11,0,0,0,0,0,0,9,0,17,0,0,1
Fc1ccc(Nc2nccc(-c3c(-c4ccc(Cl)cc4)nn4ncccc34)n2)cc1F [GW829058],44,12,4,10,7,0,6,29,25,50,54,18,32,20,31,11,24,13,54,14
FC(F)(F)c1ccc(-c2nn3ncccc3c2-c2ccnc(Nc3cccc(C(F)(F)F)c3)n2)cc1 [GW828205],9,0,0,48,9,0,0,0,0,0,0,0,0,0,12,17,32,53,0,0
Clc1cc(Nc2ncnc3cc[nH]c23)ccc1OCc1ccccn1,38,0,5,10,0,0,15,43,8,15,25,4,34,0,5,10,22,30,0,0
O=C(Nc1ccccc1F)NC1CCN(c2ccnc(Nc3ccc(F)cc3)n2)C1 (stereo not drawn) [GSK1379722],8,14,7,14,13,0,0,0,0,0,0,0,100,0,0,0,0,0,45,14
Cl.c1ccc(Cn2ncc3cc(Nc4ncnc5ccccc45)ccc32)cc1 [GW273749],0,0,20,14,0,0,16,0,0,7,0,3,0,0,0,0,1,0,11,10
OCCOCCn1ccc2ncnc(Nc3ccc(Oc4cccc(Cl)c4)c(Cl)c3)c21,0,13,0,10,0,26,0,0,0,0,0,0,0,25,2,0,5,0,34,0
Cc1cc(N2CCC(NS(=O)(=O)c3ccc(F)cc3)CC2)nc(Nc2cccc(C#N)c2)n1.O=C(O)C(F)(F)F [GSK1653537],0,15,10,9,17,0,0,6,0,2,0,15,10,0,25,9,0,0,0,6

# — paper PMC5540273 (PLoS ONE, 2017)
